Test results from the supplement of paper PMC3334620.
The full ranking holds about 33,000 sequences; the median of “E-score (-0.5 to 0.5)” is about -0.011, and the highest 2% start at about 0.28. Many of the other results were omitted from the sample, so the highest values are more common in it than they were.

The sequences below were run against T1, Gcr1 (UniProt P07261) (assay: PBM E-score (8-mer binding enrichment) (E-score (-0.5 to 0.5)); higher = stronger / more preferred TF binding). Settings: protein concentration: 100 nM; construct: GST-full length.
T1 sequence: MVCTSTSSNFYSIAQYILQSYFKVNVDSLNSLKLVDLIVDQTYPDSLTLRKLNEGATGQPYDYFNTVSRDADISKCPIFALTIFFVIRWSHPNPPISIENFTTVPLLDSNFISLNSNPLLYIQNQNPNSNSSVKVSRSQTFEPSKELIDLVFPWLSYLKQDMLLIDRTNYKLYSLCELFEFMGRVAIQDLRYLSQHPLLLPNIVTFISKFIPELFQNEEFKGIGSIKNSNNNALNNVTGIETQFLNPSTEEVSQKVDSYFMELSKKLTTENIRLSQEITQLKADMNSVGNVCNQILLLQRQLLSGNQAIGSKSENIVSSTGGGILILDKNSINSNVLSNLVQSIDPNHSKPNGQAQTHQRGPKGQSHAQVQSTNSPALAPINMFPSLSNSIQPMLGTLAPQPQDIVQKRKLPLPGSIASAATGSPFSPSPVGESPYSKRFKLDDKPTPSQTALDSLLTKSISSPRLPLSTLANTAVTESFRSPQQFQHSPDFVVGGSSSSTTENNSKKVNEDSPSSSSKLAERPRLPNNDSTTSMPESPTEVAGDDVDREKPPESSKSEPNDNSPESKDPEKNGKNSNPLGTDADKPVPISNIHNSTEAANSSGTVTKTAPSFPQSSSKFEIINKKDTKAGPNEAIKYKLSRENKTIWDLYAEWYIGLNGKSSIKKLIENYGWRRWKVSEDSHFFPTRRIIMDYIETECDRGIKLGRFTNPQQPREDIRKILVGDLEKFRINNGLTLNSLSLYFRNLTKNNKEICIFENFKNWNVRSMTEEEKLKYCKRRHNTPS
Protocol: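 Universal 'all 10-mer' protein binding microarrays (Agilent AMADID 015681) probed with GST-tagged S. cerevisiae TFs (full-length or DBD) made by in vitro transcription/translation (PURExpress), about 100-200 nM. Bound TF was detected with fluorescent anti-GST. Each ungapped 8-mer (which stands for itself and its reverse complement) is scored by the PBM enrichment score (E-score), a modified Wilcoxon-Mann-Whitney statistic from -0.5 to +0.5, computed with the Universal PBM Analysis Suite. Scale: above 0.35 generally sequence-specific binding.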
With CGGTATCA the “PBM E-score” value was -0.0496.
For CGGCTCCA, the “PBM E-score” value was 0.0712.
For AATACAGA, the “PBM E-score” value was -0.0124.
With AGGCCAGG the “PBM E-score” value was -0.25.
In the case of CCCGATGA, the “PBM E-score” value is reported as -0.0833.
In the case of AATTGTTC, the “PBM E-score” value is reported as 0.0249.
In the case of AGACGAAT, the “PBM E-score” value is reported as 0.0336.
CTGGTCGA was tested, and the “PBM E-score” value was -0.3.
With AAATCGCA the “PBM E-score” value was -0.021.
AGCAAACT was tested, and the “PBM E-score” value was 0.0882.
For CACAAGAA, the “PBM E-score” value was 0.275.
In the case of AGCATCCA, the “PBM E-score” value is reported as 0.457.
With ATTGAAGA the “PBM E-score” value was 0.0516.
For AGACGCTG, the “PBM E-score” value was 0.254.
In the case of GAGGACGC, the “PBM E-score” value is reported as 0.289.
AGAACCAC was tested, and the “PBM E-score” value was 0.035.
With CCGCCCGC the “PBM E-score” value was -0.0787.
With CGGTTAGC the “PBM E-score” value was -0.0704.
TAGAAACA was tested, and the “PBM E-score” value was 0.112.
AGTAGACT was tested, and the “PBM E-score” value was -0.048.
With AAGGATGC the “PBM E-score” value was 0.313.
AAATTTTG was tested, and the “PBM E-score” value was 0.088.
For AACAATGT, the “PBM E-score” value was 0.0351.
In the case of GCTCGAGC, the “PBM E-score” value is reported as 0.321.
With CGCGTCCC the “PBM E-score” value was 0.0398.
With GCACCAAC the “PBM E-score” value was 0.197.
For AAGGATGA, the “PBM E-score” value was -0.116.
With CCTGGTCG the “PBM E-score” value was -0.127.
With AGGAATGG the “PBM E-score” value was 0.0654.
In the case of CGTTCCCC, the “PBM E-score” value is reported as -0.0544.
In the case of CGGGGCCC, the “PBM E-score” value is reported as 0.219.
For AATTTACG, the “PBM E-score” value was 0.0625.
ACAAGAAA was tested, and the “PBM E-score” value was 0.155.
In the case of AAGGAGGT, the “PBM E-score” value is reported as -0.0668.
AGGCGCTA was tested, and the “PBM E-score” value was 0.0978.
With ACTGGAGG the “PBM E-score” value was 0.206.
ATTTTTCA was tested, and the “PBM E-score” value was 0.1.
In the case of GATGAGAA, the “PBM E-score” value is reported as -0.138.
With CCGTCTAA the “PBM E-score” value was 0.0045.
With CCGACCCA the “PBM E-score” value was -0.0324.
With TCACCCAA the “PBM E-score” value was -0.00294.
In the case of CAAGCCCA, the “PBM E-score” value is reported as -0.244.
For TTGTGAAA, the “PBM E-score” value was 0.0169.
With AATGCCCG the “PBM E-score” value was -0.207.
For CTACCGTC, the “PBM E-score” value was -0.0298.
With GCGGTTCC the “PBM E-score” value was 0.314.
For CGAGCTTC, the “PBM E-score” value was 0.371.
In the case of CGGACGCC, the “PBM E-score” value is reported as 0.416.
For GGATCCAA, the “PBM E-score” value was 0.299.
In the case of CGCAATTC, the “PBM E-score” value is reported as 0.0283.
With AGTAGCAA the “PBM E-score” value was 0.111.
For GCGAAGAC, the “PBM E-score” value was -0.133.
With CCGGAACG the “PBM E-score” value was -0.0389.
For CGTGGGGA, the “PBM E-score” value was 0.0446.
For AAAGTGGC, the “PBM E-score” value was 0.295.
GGTTGACA was tested, and the “PBM E-score” value was 0.0705.
With AACGTCCT the “PBM E-score” value was 0.043.
For CCGGTACG, the “PBM E-score” value was -0.0393.
For GCTTCCGA, the “PBM E-score” value was 0.386.
In the case of CCTTCCAA, the “PBM E-score” value is reported as -0.0431.
For AGTTCCTG, the “PBM E-score” value was 0.0262.
In the case of AACGTCCC, the “PBM E-score” value is reported as -0.159.
With GCCAGCCA the “PBM E-score” value was -0.0514.
ACAGGAAT was tested, and the “PBM E-score” value was 0.307.
With ACGGTAGA the “PBM E-score” value was 0.138.
In the case of CGCGAGTC, the “PBM E-score” value is reported as -0.109.
In the case of GGGCGAGA, the “PBM E-score” value is reported as -0.0433.
For ATATGAGG, the “PBM E-score” value was 0.033.
CATGCGGC was tested, and the “PBM E-score” value was -0.0307.
For GATTAAGC, the “PBM E-score” value was 0.0627.
In the case of AGGCGCAT, the “PBM E-score” value is reported as 0.0287.
In the case of CGCTTCAG, the “PBM E-score” value is reported as 0.0898.
ATGGATCC was tested, and the “PBM E-score” value was 0.278.
ACGAATCC was tested, and the “PBM E-score” value was 0.288.
CCCGCGAC was tested, and the “PBM E-score” value was -0.167.
In the case of CAGAAGAA, the “PBM E-score” value is reported as 0.212.
In the case of CCGGCAAC, the “PBM E-score” value is reported as 0.318.
In the case of AAAACTGG, the “PBM E-score” value is reported as 0.254.
For CGTTCCAC, the “PBM E-score” value was 0.0103.
For ACTTTCAC, the “PBM E-score” value was 0.0906.
With AAGCTGCC the “PBM E-score” value was 0.347.
With CGATGCCG the “PBM E-score” value was 0.145.
In the case of GTATGTCA, the “PBM E-score” value is reported as 0.136.
With GGCCTGCA the “PBM E-score” value was -0.237.
For GAACGACC, the “PBM E-score” value was -0.165.
In the case of AGCTTCTC, the “PBM E-score” value is reported as 0.25.
In the case of CCCCAGAC, the “PBM E-score” value is reported as 0.0344.
In the case of CGGGCTTC, the “PBM E-score” value is reported as 0.415.
